# Measurements as given in PubChem BioAssay AID743110 (Vanderbilt Specialized Chemistry Center, 2013).
# Entries with a potency or affinity are not part of this list. The source made the active and inactive calls.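 How the source made its calls: active means Blocks human M5 receptor in a calcium assay, with half-maximal inhibiting concentration under 10 µM; inactive means the rest.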
# Molecular target: Muscarinic acetylcholine receptor M5 (Homo sapiens) (UniProt P08912)
# Assay: inhibition of ACh-evoked human M5 signalling – cell-based, CHO-K1 hM5, Fluo-4 calcium flux, ACh EC80, dose response (AID 743110)
# Conditions: series mostly up to 30 µM
# Muscarinic acetylcholine receptor M5 (Homo sapiens), sequence (P08912 whole entry, looked up): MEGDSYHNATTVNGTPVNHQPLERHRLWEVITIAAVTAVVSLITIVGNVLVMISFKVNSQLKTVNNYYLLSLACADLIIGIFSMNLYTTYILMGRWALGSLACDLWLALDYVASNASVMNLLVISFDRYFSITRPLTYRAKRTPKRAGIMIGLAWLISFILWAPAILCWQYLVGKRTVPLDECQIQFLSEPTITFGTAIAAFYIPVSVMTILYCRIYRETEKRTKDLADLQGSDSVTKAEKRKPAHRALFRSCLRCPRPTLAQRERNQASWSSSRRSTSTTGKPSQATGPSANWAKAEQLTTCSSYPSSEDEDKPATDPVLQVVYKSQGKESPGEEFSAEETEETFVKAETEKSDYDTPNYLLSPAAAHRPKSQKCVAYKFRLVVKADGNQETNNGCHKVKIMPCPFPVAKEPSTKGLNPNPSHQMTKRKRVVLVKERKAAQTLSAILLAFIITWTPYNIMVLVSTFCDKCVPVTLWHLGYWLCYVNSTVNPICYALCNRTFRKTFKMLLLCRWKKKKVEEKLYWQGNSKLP
row,SMILES,outcome
1,CC(=O)c1cccc(OCc2cccc(C(=O)N(C)C(C)c3ccccn3)c2)c1 (stereo not given),inactive
2,CC(=O)c1cccc(N(Cc2cc(C(=O)N(C)C(C)c3ccccn3)no2)C(=O)c2ccccc2)c1 (stereo not given),inactive
3,CC(c1ccccn1)N(C)C(=O)c1cc(COc2cccc(Br)c2)on1 (stereo not given),inactive
4,CC(=O)c1cccc(OCc2cc(C(=O)NC(C)c3ccccn3)no2)c1 (stereo not given),inactive
5,CC(=O)c1cccc(OCc2ccc(C(=O)N(C)C(C)c3ccccn3)cc2)c1 (stereo not given),inactive
